Data reported in PubChem BioAssay (Tox21).
Unmarked numbers belong to inactive results. Inconclusive results are not listed. Entries that show only a call come without a potency. Activity calls are given as the source filed them. Unless noted, calls come from the whole dose curve; as a rule, active = well fitted curve in the direction sought with a large enough effect in the repeat runs; inconclusive = weak or mixed curves; inactive = no such curve, though single readings can be large; an effect the other way counts as inactive or inconclusive.

How the values were obtained:
[1] = target: Luciferin 4-monooxygenase (Photinus pyralis) (UniProt P08659); experiment: qHTS assay to identify small molecule inhibitors of firefly luciferase (AID 1224835); note: nearly all actives have a fitted effect of over 25% in size; note: potency is the fitted concentration of half-maximal effect
In short: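 Quantitative HTS format; KM concentrations of both substrates. Purified P. pyralis FLuc activity quantified from luminescence images.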

[2] = qHTS assay to identify small molecule agonists of the constitutive androstane receptor (CAR) signaling pathway - cell viability counter screen (AID 1224836); note: nearly all actives have a fitted effect of over 45% in size
In short: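 Using CellTiter-Fluor, viability of HepG2 cells harbouring hCAR and CYP2B6-2.2kb was measured following 23 h incubation with a 15-concentration compound series plus PK11195 (0.75 uM final).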

[3] = qHTS assay to identify small molecule antagonists of the constitutive androstane receptor (CAR) signaling pathway - cell viability counter screen (AID 1224837); note: nearly all actives have a fitted effect of over 45% in size
In short: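 HepG2 cells stably carrying hCAR and CYP2B6-2.2kb reporter, stimulated with 50 nM CITCO and compounds at 15 concentrations for 23 h at 37 C. Viability measured by CellTiter-Fluor fluorescence.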

[4] = target: Nuclear receptor subfamily 1 group I member 3 (Homo sapiens) (UniProt Q14994); experiment: qHTS assay to identify small molecule antagonists of the constitutive androstane receptor (CAR) signaling pathway (AID 1224838); note: nearly all actives have a fitted effect of over 40% in size
In short: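 HepG2 cells stably carrying hCAR and a CYP2B6-2.2kb luciferase reporter, seeded 4 hrs before compound (15 concentrations). Stimulated with 50 nM CITCO for 24 hr at 37 C. ONE-Glo luminescence read after 30 min at room temperature.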

[5] = target: Nuclear receptor subfamily 1 group I member 3 (Homo sapiens) (UniProt Q14994); experiment: qHTS assay to identify small molecule agonists of the constitutive androstane receptor (CAR) signaling pathway (AID 1224839); note: nearly all actives have a fitted effect of over 15% in size; note: potency is the fitted concentration of half-maximal effect
In short: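 Double-stable HepG2 cells (hCAR, CYP2B6-2.2kb) seeded 4 h before compound addition. Exposure 24 h with 0.75 uM PK11195 final. Luciferase detected by ONE-Glo.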

[6] = qHTS assay to identify small molecule antagonists of the estrogen related receptor signaling pathway with the pleiotropic PPARgamma coactivator (PGC) from Tox21 10K library - cell viability counter screen (AID 1224840; active = well fitted cell-killing curve with a large enough effect in the repeat runs, not every such curve was filed as active; note: nearly all actives have a fitted effect of over 40% in size)
In short: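 PGC/ERR cells (2,000/well) plated 6 h, then compound-treated for 17.5 h at 37 C. Viability measured by CellTiter-Fluor fluorescence after 30 min at 37 C, multiplexed with the pathway assay.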

[7] = target: Thyrotropin receptor (Homo sapiens) (UniProt P16473); experiment: qHTS assay to identify small molecule agonists of the thyroid stimulating hormone receptor (TSHR) signaling pathway (AID 1224843; calls by dose curve; note: nearly all actives have a fitted effect of over 45% in size)
In short: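 Cell line HEK293 with TSHR; density 800/well. Exposure 30 min RT. Readout HTRF cAMP (cAMP-d2/anti-cAMP-cryptate), 1 h RT before reading.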

[8] = qHTS assay to identify small molecule agonists of the hypoxia (HIF-1) signaling pathway - cell viability counter screen (AID 1224844; calls by dose curve; note: nearly all actives have a fitted effect of over 50% in size; note: potency is the fitted concentration of half-maximal effect)
In short: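 HRE-bla ME-180 cells, 2,000/well in 0.5% dialyzed FBS medium, treated 17 h at 37C with compounds. Viability read in the same wells as the bla reporter, by CellTiter-Glo luminescence after 30 min at room temperature.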

[9] = qHTS assay to identify small molecule agonists of H2AX (AID 1224845; active = well fitted activation curve with a large enough effect in the signal ratio in the repeat runs, not every such curve was filed as active; the % refers to the signal ratio)
In short: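 Wild-type CHO-K1 cells plated overnight, then exposed 3 hr at 37C to compounds at 15 concentrations (0.76% DMSO). Lysed, then HTRF anti-pH2AX(S139)-cryptate/anti-H2AX-d2 detection after 24 hr at room temperature; emissions 665 and 620 nm.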

[10] = qHTS assay to identify small molecule agonists of the hypoxia (HIF-1) signaling pathway (AID 1224846; active = well fitted activation curve with a large enough effect in the signal ratio in the repeat runs, not every such curve was filed as active; the % refers to the signal ratio)
In short: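 HRE-bla ME-180 beta-lactamase reporter cells in medium with 0.5% dialyzed FBS, pre-incubated 5 h then exposed to compounds 17 h at 37C, 5% CO2; reporter induction read with CCF4-AM FRET substrate.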

[11] = qHTS assay to identify small molecule agonists of H2AX - cell viability counter screen (AID 1224847; calls by dose curve; note: top concentration of the series differs between compounds; nearly all actives have a fitted effect of over 30% in size)
In short: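 Quantitative HTS viability measurement: CHO-K1 wild-type cells in serum (10% FBS) medium, short 3 hr drug exposure at 37C with 0.76% DMSO, CellTiter-Glo luminescent detection.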

[12] = qHTS RealTime-Glo MT Cell Viability Assay in HepG2 cells - 24 hour (AID 1224867); note: nearly all actives have a fitted effect of over 50% in size
In short: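 Cell number in HepG2 cultures estimated from NanoLuc luminescence generated by metabolic reduction of a prosubstrate by living cells. The homogeneous, nonlytic format allowed repeated reads at 0, 8, 16, 24, 32 and 40 h of compound exposure.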

[13] = A CellTox Green Cytotoxicity Assay to monitor cytotoxicity in HEK293 cells - 0 hour (AID 1224869); note: nearly all actives have a fitted effect of over 50% in size
In short: (§1)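 HEK293 cells, 600/well, were preincubated 5 hours and then exposed to compounds at 37 C for up to 40 hours. A cell-impermeant cyanine dye staining dead-cell DNA was read by fluorescence at 0, 8, 16, 24, 32 and 40 h time points.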

[14] = A CellTox Green Cytotoxicity Assay to monitor cytotoxicity in HEK293 cells - 40 hour (AID 1224871); note: nearly all actives have a fitted effect of over 45% in size
In short: as §1

[15] = qHTS RealTime-Glo MT Cell Viability Assay in HEK293 cells - 32 hour (AID 1224868); note: nearly all actives have a fitted effect of over 50% in size; note: potency is the fitted concentration of half-maximal effect
In short: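 Homogeneous bioluminescent viability format in HEK293 cells (600 cells/well). Following 5 h at 37 C/5% CO2, 23 nL compound was pintooled; the signal was measured repeatedly during 40 h incubation.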

[16] = qHTS RealTime-Glo MT Cell Viability Assay in HepG2 cells - 40 hour (AID 1224870); note: nearly all actives have a fitted effect of over 50% in size
In short: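 HepG2 cells mixed with RealTime-Glo MT reagents (NanoLuc plus cell-permeant prosubstrate) were seeded at 600 cells/well, incubated 5 h at 37 C/5% CO2, then pinned with compounds in DMSO; nonlytic luminescence tracked viability during 40 h treatment.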

[17] = qHTS assay to identify small molecule agonists of the estrogen related receptor signaling pathway with the pleiotropic PPARgamma coactivator (PGC) from Tox21 10K library (AID 1224842); note: nearly all actives have a fitted effect of over 15% in size
In short: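 PGC/ERR reporter cells (NTP line) were seeded 2,000 per well, rested 6 h at 37 C/5% CO2, then pin-dosed with compounds in DMSO for 18 h at 37 C; luciferase read by One-Glo luminescence after 30 min at room temperature.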

[18] = qHTS assay to identify small molecule antagonists of the estrogen related receptor (ERR) signaling pathway from Tox21 library (AID 1224848); note: nearly all actives have a fitted effect of over 50% in size; note: potency is the fitted concentration of half-maximal effect
In short: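 Screening used an ERR reporter line supplied by NTP, exposed for 18 h at 37 C to library compounds delivered in DMSO. Signal was luciferase luminescence developed with ONE-Glo at room temperature for 30 min.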

[19] = qHTS assay to identify small molecule agonists of the estrogen related receptor (ERR) signaling pathway from Tox21 library (AID 1224849; calls by dose curve; note: nearly all actives have a fitted effect of over 15% in size); details: ERR reporter cell line, ONE-Glo luciferase, 18 h; at 92.4 µM (top of the series) unless noted
In short: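 ERR reporter cells (NTP line) pre-incubated 6 hours at 37 C, then exposed to compounds for 18 hours at 37 C. ONE-Glo luciferase luminescence was read after 30 minutes at room temperature.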

Chain of Thyrotropin receptor (Homo sapiens) (P16473 whole entry, looked up): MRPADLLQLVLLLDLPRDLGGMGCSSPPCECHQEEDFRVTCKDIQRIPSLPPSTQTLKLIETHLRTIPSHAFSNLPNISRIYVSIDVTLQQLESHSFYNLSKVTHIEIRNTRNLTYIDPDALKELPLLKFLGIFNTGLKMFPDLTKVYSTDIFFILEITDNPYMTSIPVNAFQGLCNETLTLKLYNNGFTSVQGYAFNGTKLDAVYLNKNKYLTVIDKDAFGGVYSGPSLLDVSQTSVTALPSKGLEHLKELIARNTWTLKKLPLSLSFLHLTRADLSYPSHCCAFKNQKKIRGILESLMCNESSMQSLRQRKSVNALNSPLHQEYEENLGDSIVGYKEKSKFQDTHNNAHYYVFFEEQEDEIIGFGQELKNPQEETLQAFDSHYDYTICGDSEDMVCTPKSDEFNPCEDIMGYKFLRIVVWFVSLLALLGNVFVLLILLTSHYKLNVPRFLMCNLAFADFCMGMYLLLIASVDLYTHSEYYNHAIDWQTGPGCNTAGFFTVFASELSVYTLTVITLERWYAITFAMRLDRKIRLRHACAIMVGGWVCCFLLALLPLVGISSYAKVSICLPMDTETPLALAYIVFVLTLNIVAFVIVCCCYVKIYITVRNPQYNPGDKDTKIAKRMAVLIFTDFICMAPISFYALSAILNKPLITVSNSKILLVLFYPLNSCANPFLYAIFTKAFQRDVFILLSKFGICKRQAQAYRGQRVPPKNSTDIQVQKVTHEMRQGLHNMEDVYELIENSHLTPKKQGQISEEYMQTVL
Chain of Nuclear receptor subfamily 1 group I member 3 (Homo sapiens) (Q14994 whole entry, looked up): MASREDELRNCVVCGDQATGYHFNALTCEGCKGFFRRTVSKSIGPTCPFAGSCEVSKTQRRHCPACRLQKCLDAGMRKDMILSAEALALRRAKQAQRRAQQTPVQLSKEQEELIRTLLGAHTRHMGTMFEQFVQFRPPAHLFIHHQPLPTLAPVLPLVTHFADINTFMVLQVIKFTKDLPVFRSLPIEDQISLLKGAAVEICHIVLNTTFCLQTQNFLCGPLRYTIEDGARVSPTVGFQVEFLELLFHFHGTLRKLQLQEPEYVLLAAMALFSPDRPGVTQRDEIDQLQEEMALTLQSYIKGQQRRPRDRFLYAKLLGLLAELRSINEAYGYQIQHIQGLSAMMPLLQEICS
Chain of Luciferin 4-monooxygenase (Photinus pyralis) (P08659 whole entry, looked up): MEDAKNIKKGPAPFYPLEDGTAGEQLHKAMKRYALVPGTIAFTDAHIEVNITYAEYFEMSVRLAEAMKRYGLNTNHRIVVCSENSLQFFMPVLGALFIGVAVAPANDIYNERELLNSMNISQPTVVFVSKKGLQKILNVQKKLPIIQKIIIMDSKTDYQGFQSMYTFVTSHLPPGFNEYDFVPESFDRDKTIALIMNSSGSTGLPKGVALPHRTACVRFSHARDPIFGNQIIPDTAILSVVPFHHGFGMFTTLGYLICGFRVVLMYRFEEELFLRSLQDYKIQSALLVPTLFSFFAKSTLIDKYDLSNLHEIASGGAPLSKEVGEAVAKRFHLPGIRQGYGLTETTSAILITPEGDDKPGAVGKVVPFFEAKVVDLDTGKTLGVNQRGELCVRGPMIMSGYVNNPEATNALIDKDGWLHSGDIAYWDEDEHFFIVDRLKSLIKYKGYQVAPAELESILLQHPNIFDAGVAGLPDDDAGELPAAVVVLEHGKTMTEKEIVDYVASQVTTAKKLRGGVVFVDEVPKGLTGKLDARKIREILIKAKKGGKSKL

Structure (SMILES) | Potency [1] | Potency [2] | Potency [3] | Potency [4] | Potency [5] | Potency [6] | Potency [7] | Potency [8] | Potency [9] | outcome [10] | Potency [11] | Potency [12] | Potency [13] | Potency [14] | Potency [15] | Potency [16] | Potency [17] | Potency [18] | activity change, positive = activation [19]
CCN | inactive | inactive | inactive | inactive | inactive | inactive | inactive | inactive | inactive | inactive | inactive | inactive | inactive | inactive |  |  |  |  | 
CC(=O)c1ccc(-c2ccccc2)cc1 | 31.7 µM (active) | inactive | inactive | inactive | 48.6 µM (active) | inactive | inactive | inactive | inactive | inactive | inactive | inactive | inactive | inactive | inactive | inactive |  |  | 
CC(C)(C)OO | inactive | inactive | inactive | inactive | inactive | inactive | inactive | inactive | inactive | inactive | inactive | inactive | inactive |  | inactive |  |  |  | 
N#Cc1ccc(O)cc1 | inactive | inactive | inactive | inactive | inactive | inactive | inactive | inactive | inactive | inactive | inactive | inactive | inactive | inactive | inactive | inactive |  |  | 
COc1cc(N)c(Cl)cc1C(=O)NC1CN2CCC1CC2 (stereo not drawn) | inactive | inactive | inactive | inactive | inactive | inactive | inactive | inactive | inactive | inactive | inactive | inactive | inactive |  | inactive | inactive |  |  | 
CC(C)(O)c1cnn2c(-c3ccc(F)c(-c4c(F)cccc4C#N)c3)cnc2n1 | inactive | inactive | inactive | inactive | inactive | inactive | inactive | 54.9 µM (active) |  |  |  | inactive | inactive |  | 5.49 µM (active) | inactive | inactive | 27.3 µM (active) | -53.4%
C[C@]12CC[C@@H]3c4ccc(OC(=O)N(CCCl)CCCl)cc4CC[C@H]3[C@@H]1CC[C@@H]2O | inactive | inactive | inactive | inactive | inactive | inactive | inactive | inactive | inactive |  | inactive | inactive | inactive | inactive | inactive | inactive | inactive | inactive | -21.8% [at 42.5 µM]
